ClpP mod: qHTS Assay for Activators of ClpP; ATP-dependent Clp protease proteolytic subunit (Bacillus subtilis (strain 168)), P80244; purified B. subtilis ClpP, FRET peptide cleavage, 20 min; Potency, µM (doses to about 57.5 µM), for the others: at the highest dose activity change, negative = active; hit rate 1.9% among 340,000; active means well fitted falling curve with a large enough effect; inconclusive means small, poorly fitted or top-dose-only effect; inactive means no such curve, though single readings can be large or run the other way; further: the source files actives as falling curves though it sought activators and does not explain the sign; nearly all actives have a fitted effect of over 65% in size
Target sequence (P80244 whole entry, looked up): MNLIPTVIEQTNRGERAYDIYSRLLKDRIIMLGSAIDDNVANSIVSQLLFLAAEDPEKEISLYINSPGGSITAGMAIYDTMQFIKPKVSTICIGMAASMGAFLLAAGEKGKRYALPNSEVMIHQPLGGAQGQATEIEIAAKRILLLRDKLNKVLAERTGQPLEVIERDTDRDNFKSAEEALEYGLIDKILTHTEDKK
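Buffer: 100 mM Tris/HCl pH8, 100 mM KCl, 0.05% low protease BSA, 2.5% glycerol, 0.01% Tween-20. ClpP 10 microg/mL final; 20 min RT; delta FRET normalized to ADEP and DMSO controls.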
Rango release inh: inhibitors of RanGTP-induced Rango-importin beta complex dissociation. O95149+P62826. Biochemical FRET Rango-importin beta, RanGTP-induced dissociation. Potency, µM (top dose mostly 46.1 µM), for inactives: at the top dose activity change, negative = inhibition. hit rate 0.071% among 340,000; calls by dose curve; further: % of control where 0% means no effect; nearly all actives have a fitted effect of over 45% in size
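Rango (0.1 uM)–importin beta (0.25 uM) complex; RanGTP-RCC1 trigger; 45 min RT; CFP/YFP FRET read.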
TDP1 block: blocks human tyrosyl-DNA phosphodiesterase 1; Q9NUW8; recombinant TDP1, AlphaScreen DNA substrate cleavage; Potency, µM (series often up to 130 µM), for the others: at the highest dose activity change, negative = inhibition, usual class: inhibitors; hit rate 0.28% among 350,000; AID 485290; further: on the % scale 0 is the no-effect control and ±100 the full control effect; nearly all actives have a fitted effect of over 40% in size
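Enzyme-compound mixtures sat 15 min at room temperature, followed by a 5 min reaction with 15 nM final substrate and 10 min with AlphaScreen beads. Recombinant human Tdp1 was used at 1 nM final.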
Rango complex inh: Rango-importin beta binding inhibition; Q14974; Rango CFP/YFP FRET sensor + importin beta, 45 min; Potency, µM (series often up to 92.2 µM), for inactives: top-dose inhibition of complex formation; hit rate 0.031% among 340,000; calls by dose curve;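 further: 0% = DMSO wells and 100% = buffer wells lacking importin beta; nearly all actives have a fitted effect of over 15% in size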
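FRET biosensor (snurportin 1 IBB flanked by EYFP and cerulean), 50 nM, with compound 5 min, then 0.125 microM importin beta in PBS, 1 mM DTT, 0.02% Tween-20, 0.1% BSA. CFP/YFP ratio read after 45 min at room temperature; pre-read flags interference.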
PTAP TSG101 blk: blocks PTAP/TSG101 interaction to inhibit HIV-1 budding; Q99816; Fluorescence polarization, FITC-PTAP peptide / Tsg101 binding; Potency, µM (highest dose often 115 µM), for the others: at the top dose activity change, negative = inhibition, usual class: inhibitors; 340,000 tested, under 10 active; active means well fitted inhibition curve with a large enough effect in the main read-out, with a control signal flat, not every such curve was filed as active; inconclusive means small, poorly fitted or top-dose-only effect, or effect the other way, or a change in a side signal; inactive means no such curve, though single readings can be large or run the other way; further: % of control where 0% means no effect
Target sequence (Q99816 whole entry, looked up): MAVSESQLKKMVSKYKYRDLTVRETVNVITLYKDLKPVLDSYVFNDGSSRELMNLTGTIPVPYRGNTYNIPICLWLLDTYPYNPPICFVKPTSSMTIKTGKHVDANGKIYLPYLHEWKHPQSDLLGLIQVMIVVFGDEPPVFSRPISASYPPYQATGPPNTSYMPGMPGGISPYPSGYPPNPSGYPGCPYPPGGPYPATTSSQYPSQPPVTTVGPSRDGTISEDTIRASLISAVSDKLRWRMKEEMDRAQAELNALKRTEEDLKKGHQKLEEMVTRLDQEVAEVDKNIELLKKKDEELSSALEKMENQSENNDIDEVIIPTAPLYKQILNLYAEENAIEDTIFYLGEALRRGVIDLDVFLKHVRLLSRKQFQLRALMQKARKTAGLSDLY
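Steps: Tsg101 binding domain dispensed (10 uM final), compounds pinned in DMSO, FITC-labeled PTAP-motif peptide added (50 nM final); after 20 min binding at room temperature, polarization measured.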
ALOX12 inh: blocks human arachidonate 12S-lipoxygenase. P18054. purified 12hLO, xylenol orange hydroperoxide absorbance. Potency, µM (top dose mostly 108 µM), for the others: at the highest dose activity change, negative = inhibition, actives largely listed as inhibitors. hit rate 1.1% among 580,000. AID 1671190; further: on the % scale 0 is the no-effect control and ±100 the full control effect
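Purified human 12hLO at 150 nM in 25 mM Hepes, 0.01% Triton X-100, pH 7.0, preincubated 15 min at room temperature with compound. Reaction started with 40 uM arachidonic acid, 30 min at room temperature. Hydroperoxide measured by Fe-xylenol orange, 573/405 nm absorbance ratio.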
Numbers without * were called inactive; ? = inconclusive; . = no result given; ! = repeats disagree; [ ] = remark or other dose. Only some compounds are listed: those with a hit (about 2.4% of all), similar ones and a draw of the others. Unless noted, the call rests on the fitted dose curve; in most records, active means well fitted curve in the direction sought with a large enough effect; inconclusive means small, poorly fitted or top-dose-only effect, or another doubt; inactive means no such curve, though single readings can be large; an effect the other way counts as inactive or inconclusive. Potency means the concentration at half of the fitted maximal effect.

SMILES | ClpP mod | Rango release inh | TDP1 block | Rango complex inh | PTAP TSG101 blk | ALOX12 inh
CCOc1ccc(C2CC(c3c(O)n(C4CCCCC4)c(=O)[nH]c3=O)=Nc3ccccc3S2)cc1 (stereo not drawn) | -1% | . | 3% | . | . | ?
COc1ccc(-c2cc(CNc3nc(NC(C)C)nc4cc(-c5ccccc5)sc34)on2)cc1 | ? | . | . | . | . | 45µM*
CN(C)c1ccc(CN2CCCC3(CC(Cc4ccccc4)=NO3)C2)cc1 (stereo not drawn) | . | . | . | . | . | -1%
O=C(N/C(=C/c1cccc(Br)c1)c1nc(=S)[nH][nH]1)c1ccccc1 | -1% | 16% | 5% | -7% | -2% | 35µM*
CC1(C)C2CC=C(/C=N/NC(N)=O)C1C2 (stereo not drawn) | . | . | . | . | . | -6%
S=C(N/N=C1/CCCCc2ccccc21)NC1CCCCC1 | . | . | . | . | . | 45µM*
Cc1ccc(C=C2C(=O)c3ccccc3C2=O)o1 | 1% | 12% | 0% | -2% | -1% | -4%
CCN1C(=O)C(CC(=O)NC)N(NC(=O)c2ccccc2)C1=S (stereo not drawn) | 25µM* | -3% | 4% | ? | 1% | -6%
COc1ccc(-c2cc(C(F)(F)F)nc(SCCC(=O)Nc3cc(C)on3)n2)cc1 | 35µM* | -3% | -8% | 0% | -1% | 0%
Cc1oc(-c2ccccc2)nc1CC(=O)Nc1cccc(C(N)=O)c1 | . | . | . | . | . | -4%
CC1=NS(=O)(=O)N(C)C=C1C(=O)OCc1nc(Cc2ccccc2C)no1 | . | . | . | . | . | 15%
Cc1nc2sc(C(=O)OCC(=O)Nc3ccc(C(C)C)cc3)c(C)c2c(=O)[nH]1 | . | . | . | . | . | -7%
COCC1CN(C)CC12CCN(C(=O)c1cc(C)cc(C)c1)CC2 (stereo not drawn) | . | . | . | . | . | 8%
CC(C)c1noc(-c2ccn3c(CNC(=O)c4ccoc4)nnc3c2)n1 | . | . | . | . | . | 5%
COc1ccc(-c2nc3cc(NC(=O)c4cccc([N+](=O)[O-])c4)ccc3o2)cc1 | . | . | . | . | . | -14%
Cc1ccncc1C(=O)N1C[C@@H](COCC2CC2)[C@H](c2ccccn2)C1 | . | . | . | . | . | 12%
CC(=C1SC(=S)NC1=O)c1ccc(Cl)c(O)c1 | . | . | . | . | . | 28µM*
CC1CC2(CCCCC2)Nc2c1ccc1ccccc21 (stereo not drawn) | 18µM* | ? | 6% | ? | -7% | 130%
CC(C)c1ccc(NS(=O)(=O)c2ccc3[nH]cc(C(=O)NC4CCCCC4)c(=O)c3c2)cc1 | 0% | . | . | . | . | 35µM*
C/C(=N\NC(=S)NCc1ccccc1)c1cccc(Br)c1 | . | -15% | -10% | 0% | -1% | 32µM*
CN(Cc1ccco1)c1ncnc2ccc(-c3ccoc3)cc12 | . | -2% | 1% | 0% | 0% | 1%
N#CC1(NC(=O)COc2ccc3ccc(=O)oc3c2)CCCCC1 | 35µM* | -10% | . | -3% | 1% | -13%
COc1ccccc1/C=C/C=C(/C#N)C(=O)Nc1cc(C(F)(F)F)ccc1Cl | . | . | . | . | . | -27%
Cc1c(Cl)cccc1-n1nc(C)c2c(C(=O)NCc3ccccc3)cc(C3CC3)nc21 | 13µM* | . | 2% | . | . | -18%
Nc1c(S(=O)(=O)c2cccs2)c2nc3ccccc3nc2n1Cc1cccs1 | 32µM* | -6% | 2% | -3% | 2% | 248%
SMILES | ClpP mod | Rango release inh | TDP1 block | Rango complex inh | PTAP TSG101 blk | ALOX12 inh
CCc1ccc2c(CN(C)CCOc3ccccc3F)cc(=O)oc2c1 | . | . | . | . | . | -15%
COc1ccc2cc3cc(C(=O)NCc4ccco4)oc3nc2c1 | 96% | -11% | 50µM* | -3% | -4% | -6%
Cc1cc2oc(=O)cc(CN3CCN(c4ccccc4F)CC3)c2cc1O | . | . | . | . | . | -3%
CCOc1ccc(CCNC(=O)Cn2c(-c3cccs3)cc3cc(F)ccc32)cc1OCC | 4% | . | 9% | . | . | -32%
CNC(=O)[C@@H](c1ccccc1F)N1CCC[C@H]1C(=O)NC1CC1 | . | . | . | . | . | 25µM*
COCCc1noc([C@@H]2CN(CC(C)(C)C)C[C@H]2CO)n1 | . | . | . | . | . | 6%
Cc1cc(C)n(-c2nc3ccccc3nc2Nc2ccccc2F)n1 | . | . | . | . | . | 41%
Cc1cc(C)c2nc(N3CCOCC3)c(C#N)cc2c1 | . | ? | . | ? | -2% | ?
C=C(C)C(=O)Nc1cccc(C2=NOC3(C2)C[C@@H](C(N)=O)N(C(=O)CCCCC)C3)c1 (stereo partly drawn) | -2% | 7% | 40µM* | -1% | -4% | -7%
O=C(O)CCC(=O)Nc1ccc(-c2nnc(-c3ccco3)o2)cc1 | 5% | 3% | 2% | 0% | 2% | 24%[57.4 µM]
Cc1ccc(S(=O)(=O)NC2(C(=O)O)CCCC2)cc1 | 35µM* | -5% | . | 2% | 0% | ?
CN(C)/C=C/C(=O)c1cnc(-c2ccccc2Cl)s1 | -1% | -5% | -3% | -1% | -4% | 8.9µM*
CCOc1cc(-c2nnc(-c3ccco3)o2)cc(OCC)c1OCC | 22µM* | 11% | 7% | 7% | -4% | 0%
Cc1ccc(C)c([S+](=O)([O-])c2nnn3c2nc(NC2CC2)c2ccccc23)c1 | . | . | . | . | . | 1%[6.33 µM]
Cc1nnc(N=c2ssnc2Cl)o1 | -2% | 6% | -4% | 0% | -7% | 3.2µM*
CC(NS(=O)(=O)c1ccc(Cl)cc1)C(=O)NCc1ccco1 (stereo not drawn) | -3% | -1% | ? | 0% | -1% | ?

Screening results from PubChem BioAssay.
